From PubChem BioAssay AID2289 (National Center for Advancing Translational Sciences (NCATS), 2010)
Screen size: about 340,000 compounds; about 3,300 (0.97%) were called active. About 9% were inconclusive and are not listed. Calls come from the whole dose curve; as a rule, active = well fitted inhibition curve with a large enough effect; inconclusive = small, poorly fitted or top-dose-only effect, or effect the other way; inactive = flat fitted curve, though single readings scatter. Some of the results follow.

Assay: qHTS Assay for Modulators of miRNAs and/or Inhibitors of miR-21; note: nearly all actives have a fitted effect of over 55% in size
Conditions: HeLa miR-21-FLuc reporter, luciferase luminescence, 48 h; actives lower the signal
Method in brief: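 Using DMEM plus 10% FBS, HeLa miR-21-FLuc cells are incubated with test compounds (final up to about 40uM) for 48 hours; firefly luciferase signal is then imaged following reagent-mediated lysis.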
Potency is the fitted concentration of half-maximal effect.

Potency, active:
Cc1cc(C)c2c(N)c(C(=O)NCC3CCCCC3)sc2n1 6.56 µM, O=c1c2ccccc2nc(SCc2nc3ccccc3s2)n1CCCO 11.7 µM, Cc1ccc(NC(=O)Nc2ccc3c(c2)nc(C)n3C)cc1C 1.17 µM, Cc1ccc2c(c1)c1ncnc(N3CCOCC3)c1n2C 13.1 µM, CCS(=O)(=O)N1Cc2ccccc2CC1C(=O)Nc1nc2ccc(F)cc2s1 (configuration not stated) 4.65 µM, Cc1ccc2nc(-c3ccc(C)c(NC(=O)CSc4ccc(Cl)cc4)c3)oc2c1 2.07 µM, C/C(=N\Nc1cccc(C(=O)O)c1)c1ccc(Cl)s1 6.56 µM, Cc1noc(NS(=O)(=O)c2ccc(N/C=C/C(=O)c3ccc4c(c3)OCO4)cc2)c1C 9.27 µM, COc1ccc(-c2csc(C3=C(O)CN(CCCN4CCCC4=O)C3=N)n2)cc1OC 16.5 µM, COc1cccc(C(=O)Nc2ccc(C(F)(F)F)n(C)c2=O)c1 1.47 µM, COc1ccc2nc(NC(=O)c3ccc(Br)s3)sc2c1 1.17 µM, CC(C)C(=O)OCC(=O)Nc1ccc(N=Nc2ccccc2)cc1 1.85 µM, CCc1ccc(C(=O)NC(=S)Nc2ccc3c(c2)OCCO3)cc1 2.07 µM, Cc1nn(C)cc1/C=C/C(=O)c1ccc(O)cc1 13.1 µM, CC(=O)/C=C(\C)N=Nc1c(O)[nH]c2ccccc12 18.5 µM, O=C(c1cc(-c2cccc(Cl)c2)on1)N1CCCCCC1 4.65 µM, COc1cc(C)ccc1OCCCOc1ccccc1Br 14.7 µM, Cc1nc(NC(=O)C2CCCC2)sc1Cc1ccc2c(c1)OCO2 9.27 µM, COc1cccc(NC(=O)C(=O)NCCc2ccc(F)cc2)c1 11.7 µM, CC(=O)N1N=C(c2ccc(C)cc2)OC1c1ccc(C(C)C)cc1 (configuration not stated) 3.29 µM, COc1ccc(Nc2oc(-c3ccc(OC)cc3)nc2C#N)cc1 2.93 µM, Clc1ccc2oc(-c3ccccc3)cc(=NCCCN3CCOCC3)c2c1 4.14 µM, COc1cc(CNc2ccc(NC(C)=O)cc2)ccc1OCc1ccccc1C 7.36 µM, C=CCn1c(SCC(=O)Nc2ccc(-c3nc4ccc(C)cc4s3)cc2)nnc1-c1ccccc1 1.17 µM, Cc1cc(Cl)c2oc(C(=O)N(C)C(C)c3ccccn3)c(C)c2c1 (configuration not stated) 14.7 µM, O=C(NC(=S)Nc1ccc2ncccc2c1)c1ccccc1 6.56 µM, Cn1c(SCc2c(F)cccc2Cl)nnc1-c1cnccn1 4.14 µM, O=C(NC12CC3CC(CC(C3)C1)C2)c1ccc(-c2cccc(Cl)c2)o1 1.47 µM, O=c1cccccc1NN=C1CCCCC1 11.7 µM, O=C(COc1ccccc1F)Nc1ccc2c(c1)OCCO2 1.17 µM, COc1ccc(C2=NN(C(C#N)c3ccc(OC)cc3)C(c3ccccc3)C2)cc1 (configuration not stated) 2.33 µM, O=C(COc1ccc(F)cc1Br)N1CCc2ccccc21 1.26 µM, COCCCN(C(C)=O)c1nc(-c2ccccc2)cs1 6.56 µM, COCCCNC(=O)COc1ccc(Br)cc1Cl 10.4 µM, O=C(O)c1cccc(N/N=C/c2ccc(F)c(F)c2)c1 0.233 µM, O=C(N/N=C1\CCc2ccccc21)c1ccccc1Cl 1.85 µM, CSc1c(C#N)c(N)c(C#N)c2c1COC(C)(C)C2 18.5 µM, Cc1cccc2nc(CSc3ccc(Cl)cc3)cn12 4.14 µM, CC1Oc2ccccc2N(CC(=O)NCc2ccccc2)C1=O (configuration not stated) 9.27 µM, O=C(Nc1ncccc1Cl)c1cc2ccccc2o1 0.656 µM, C/C(=N\NC(=O)c1cccc(N/N=C(\C)c2ccco2)c1)c1ccco1 6.56 µM, CC(=O)Cn1nnc2sc(-c3ccccc3)cc2c1=O 1.85 µM, Cc1ccc(S(=O)(=O)Oc2cccc(/C=N/Nc3ccc(C(=O)O)cc3)c2)cc1 13.1 µM, Cc1nc2sc(-c3ccccc3)cc2c(=O)n1/N=C/N(C)C 3.29 µM, O=C(CCc1ccccc1)Nc1cc2c(cc1Cl)OCCO2 2.61 µM, COc1ccc(C2=NN(S(C)(=O)=O)C(c3cccs3)C2)cc1OC (configuration not stated) 7.36 µM, O/N=C/c1cn(-c2ccc(Cl)cc2)nn1 13.1 µM, O=C(N/N=C1\CCCCc2ccccc21)c1ccccn1 5.85 µM, COC(=O)c1ccc(N=NNc2ccc(C(=O)OC)cc2)cc1 0.208 µM, Cc1nn(-c2ccccc2)c(Cl)c1/C=N/NC(=O)c1ccc(NS(=O)(=O)c2cccs2)cc1 4.14 µM, O=C(/C=C/Nc1ccc(F)c(F)c1)c1ccc(Br)cc1 1.85 µM, Cc1c(/C(O)=C2/C(=O)C(=O)N(Cc3cccnc3)C2c2cccs2)cnn1-c1ccccc1 (configuration not stated) 5.21 µM, O=C(CCC1CCCN(C(=O)Cc2cccc(F)c2)C1)N1CCN(c2ccccn2)CC1 (configuration not stated) 16.5 µM, Cc1cc2cc(CCNC(=O)c3cccs3)c(=O)[nH]c2cc1C 3.69 µM, O=C(O)c1ccc(N/N=C/c2cccc(C(F)(F)F)c2)cc1 1.85 µM, CCOC(=O)c1ccc(-c2ccc3c(c2)CCC3)nc1C 1.85 µM, CC(=O)c1sc(N/N=C\c2ccc(N(C)C)cc2)nc1C 0.927 µM, Cc1ccc(OC(=O)c2cccc(S(=O)(=O)N(C)C)c2)c(-n2nc3ccccc3n2)c1 5.85 µM, CCOC(=O)c1cc2c(=O)c3cc(C)ccc3oc2nc1C 1.04 µM, COc1cc(CCC(C)=O)ccc1OC(=O)c1c(F)cccc1Cl 2.93 µM, O=C(O)c1cc(N/N=C/c2c(O)ccc3ccccc23)ccc1Cl 2.07 µM, COc1ccc2nc3oc(C(=O)N4CCCCC4)cc3cc2c1 1.04 µM
